Bioassay records (PubChem)
HT1080-NT tox: qHTS for induction of synthetic lethality in tumor cells producing 2HG: qHTS for the HT-1080-NT fibrosarcoma cell line | HT-1080-NT fibrosarcoma viability, CellTiter-Glo ATP luminescence, 48 h | Potency, µM (top dose mostly 46.1 µM), without a hit: at the highest dose activity, negative = less viability, usual class: cytotoxic | 360,000 tested, 1.6% active;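 note: NT is the 2HG producing partner of a matched IDH1 knockdown line; 0% = DMSO-treated cells and -100% = media-only wells without cells; nearly all actives have a fitted effect of over 55% in size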
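Fibrosarcoma NT cells, 750 per well in 5% FBS RPMI, were exposed to compound for 48 hours. Viability: CellTiter-Glo luminescence.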
SW480 rerep: A quantitative high throughput screen for small molecules that induce DNA re-replication in SW480 colon adenocarcinoma cells. SW480 DNA re-replication, Hoechst DNA content imaging, 48 h. Potency, µM (titrated, usually from 46.1 µM), for inactives: at the top dose re-replication activation, actives largely listed as activators. 340,000 tested, 1.8% active; note: % of control where 0% means no effect; nearly all actives have a fitted effect of over 55% in size
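SW480 cells exposed to compounds for 48 hr at 37 C, 5% CO2, then Hoechst-stained 40 min. Nuclear DNA content imaged by fluorescence scanning (405 nm excitation, 500-530 nm emission); re-replication scored as increased high-intensity nuclei.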
KB-3-1 cytotox: qHTS assay for MDR1-selective chemotherapeutics: Primary screen using the parental adenocarcinoma cell KB-3-1; 400,000 tested, 1.4% active; Potency, µM (series often up to 46.1 µM), hits mostly cytotoxic; KB-3-1 viability, CellTiter-Glo ATP luminescence, 72 h; note: % is set by controls: 0 for no effect and ±100 for the full control effect; nearly all actives have a fitted effect of over 60% in size
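Parental KB-3-1 viability, qHTS format: 72 h compound exposure, 37 °C; CellTiter-Glo; media-only wells and DMSO plates as controls; concentration-effect fits on corrected data.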
KB-V1 cytotox: qHTS assay for MDR1-selective chemotherapeutics: Primary screen using the drug-selected MDR subline cells KB-V1. Potency, µM (series often up to 46.1 µM), usual class: cytotoxic. AID 1347076, 2019. KB-V1 MDR cells viability, CellTiter-Glo, 72 h. 400,000 tested, 3.4% active; note: % is set by controls: 0 for no effect and ±100 for the full control effect; nearly all actives have a fitted effect of over 60% in size
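Compound-treated KB-V1 multidrug-resistant cells, 72 h, 37 degrees C; viability by CellTiter-Glo. Fitted qHTS curves give the values.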
HT1080 IDH1KD tx: qHTS for induction of synthetic lethality in tumor cells producing 2HG: qHTS for the HT-1080-IDH1KD cell line; HT-1080 IDH1 knockdown viability, ATP luminescence, 48 h; Potency, µM (titrated, usually from 46.1 µM), without a hit: top-dose activity, negative = toxicity, hits mostly cytotoxic; 360,000 tested, 2% active;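 note: 0% = DMSO wells and -100% = cell-free medium wells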
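Viability of IDH1-knockdown HT-1080 fibrosarcoma cells was assessed by CellTiter-Glo after 48 h at 37 °C with titrated compound; concentration-effect curves were classified by fit quality and response size.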
MCF10A rerep: A quantitative high throughput screen for small molecules that induce DNA re-replication in MCF 10a normal breast cells | MCF 10A DNA re-replication, Hoechst nuclear intensity, 48 h | Potency, µM (series often up to 46.1 µM), for inactives: at the top dose activity, positive = re-replication, usual class: activators | 350,000 tested, 2.9% active | AID 624296, 2012; note: % of control where 0% means no effect; nearly all actives have a fitted effect of over 50% in size
Numbers without * were called inactive; i = inactive; ? = inconclusive; . = no result given; [ ] = another dose, or the depositor's remark. A selection: hits, their analogues and other compounds. The true share with any hit is near 7.9%. Calls come from the whole dose curve; as a rule, active = well fitted curve in the direction sought with a large enough effect; inconclusive = small, poorly fitted or top-dose-only effect, or another doubt; inactive = no such curve, though single readings can be large; an effect the other way counts as inactive or inconclusive. Potency is the fitted concentration of half-maximal effect.

SMILES	HT1080-NT tox	SW480 rerep	KB-3-1 cytotox	KB-V1 cytotox	HT1080 IDH1KD tx	MCF10A rerep
Cc1ccc(CN2CCN(CC(=O)N=Nc3c(O)[nH]c4ccccc34)CC2)cc1	-14%	-5%	i	?	-24%	?
Cc1sc(NC(=O)c2ccco2)c(CN2CCN(c3ccccn3)CC2)c1C	-4%	11%	21µM*	?	-22%	?
CCCCN(CC)CCCNC(=O)CS(=O)(=O)Cc1nc(-c2ccc(C)cc2)oc1C	.	.	i	i	.	.
Cc1cccc(NC(=S)NNC(=O)c2cc3c(s2)CCC(C)C3)c1C (centres undefined)	0%	-4%	i	?	0%	16µM*
Cc1ccc(NC(=O)C(=O)NCc2ccncc2)cc1	-12%	1%	i	i	2%	-2%
COc1cc(C(=O)NC(=S)Nc2ccc(Cl)cn2)cc(OC)c1OC	-7%	18µM*	i	?	-5%	?
